What follows are molecules tested on Plasmodium falciparum (assay: GSK_TCMDC: Inhibition of Plasmodium falciparum 3D7 in whole red blood cells, using parasite LDH activity as an index of growth. Test compounds present at 2uM).
Format: functional

Row | Compound | Inhibition [%]
1 | CCCc1ccc(S(=O)(=O)NC2CCN(c3ccnc(Nc4ccc(F)cc4)n3)C2)cc1 (stereo unspecified) | 95
2 | O=C(Nc1nc2cc(S(=O)(=O)NCCc3ccc(F)cc3)ccc2n1CCCn1ccnc1)c1ccc(Cl)cc1.O=C(O)C(F)(F)F | 100
3 | O=C(Nc1cccc(-c2ccc(-c3nc4cc(C(F)(F)F)ccc4[nH]3)s2)c1)c1c[nH]cn1 | 89
4 | CN(C)CC1CCCN1Cc1ccccc1-c1cnn(C)c(=O)c1Oc1cccc(C#N)c1.O=C(O)C(F)(F)F (stereo unspecified) | 92
5 | Cc1ccc(Cc2cnc(CN3CCCCC3)c(O)c2)cc1.Cl | 93
6 | COc1ccc(Cl)cc1S(=O)(=O)Nc1cccc(CCN2CCC(N3CCCCC3)CC2)c1 | 100
7 | Cc1nc2c(c(O)c1Cl)-c1ccc(Oc3cccc(C(F)(F)F)c3)cc1C2=O | 98
8 | Cc1cc(N(C)C)nc(Nc2ccc(NC(=O)C3CCCCC3)cc2)n1 | 100
9 | CN(C)CCOc1cc(NC(=O)Nc2ccc(-c3ccncc3)c(C(F)(F)F)c2)ccc1Cl | 100
10 | Cc1cc(OCCCN2CCC(NS(=O)(=O)c3ccc(Cl)c(Cl)c3)C2)c2ccccc2n1 (stereo unspecified) | 87
11 | Cc1noc(C)c1-c1cccc(CNCc2cccc(-c3ccc(-c4nc5ccccc5[nH]4)s3)c2)c1.O=C(O)C(F)(F)F | 100
12 | COc1ccc(C(=O)Nc2cc(Br)c3c(c2)CNCC3)cc1C(F)(F)F.Cl | 90
13 | COc1ccc(CNCc2ccccc2)cc1-c1ccc(S(=O)(=O)NCCN2CCCC2)c(C)c1.O=C(O)C(F)(F)F | 99
14 | CCc1cn2c3c(cc(C(=O)N[C@@H](Cc4cc(F)cc(F)c4)[C@H](O)CNC4CCOCC4)cc13)N(C)S(=O)(=O)CC2.O=CO | 98
15 | O=C(O)C(F)(F)F.O=[N+]([O-])c1cccc(CNC2CCN(Cc3ccc(-c4ccccc4)cc3)CC2)c1 | 100
16 | CC(C)(C)c1cc(C(=O)N2CCN(c3cnccn3)CC2)n(Cc2ccccc2)n1 | 92
17 | Cc1[nH]c(C)c(-c2ccc(Nc3ccc(C(F)(F)F)cn3)cc2)c(=O)c1Br | 99
18 | N=C(N)Nc1nc(-c2cccc(NCCCCCCCCON3C(N)=NC(N)=NC34CCCCC4)c2)cs1.O=C(O)C(F)(F)F | 97
19 | Cc1nc(N)nc(N)c1-c1ccc2ccccc2c1 | 97
20 | Cc1sc(CNCCCNc2cc(=O)c3ccccc3[nH]2)c(C(F)(F)F)c1C.Cl | 99
21 | Cn1nccc1C(=O)NCCNCc1ccc(-c2cccc(-c3nc4cc(F)ccc4[nH]3)c2)cc1.O=C(O)C(F)(F)F | 100
22 | COc1cc2ccccc2cc1CNCCCCCCNCc1cc2ccccc2cc1OC.CS(=O)(=O)O | 100
23 | COc1ccccc1N(C)CCNc1cc(C)nc(Nc2ccc(C)cc2)n1 | 93
24 | O=C(C=Cc1cn(-c2ccccc2)nc1-c1cccs1)N1CCN(c2ccncc2)CC1 | 100
25 | O=C(/C=C/c1ccc(Cl)c(Cl)c1)NCCCCCN1CCCC(C(=O)Nc2ccc(Cl)c(Cl)c2)C1 (stereo unspecified) | 100
26 | CCCNC(=O)C1CCN(C(c2ccc(Cl)cc2)c2ccc(Cl)cc2)CC1 | 98

Source: ChEMBL document CHEMBL1157539, “Thousands of chemical starting points for antimalarial lead identification” (Nature, 2010)
